A selection: hits, their analogues and other compounds. The true share with any hit is near 12%.
NS1 function inh – influenza NS1 inhibition; Potency, µM (highest dose often 46.1 µM), for inactives: at the highest dose activity, positive = more growth; AID 2326; actives 0.4% (n = 270,000); calls by dose curve; further: actives are rising curves; nearly all actives have a fitted effect of over 50% in size
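Compounds were scored for reversing the slow growth caused by influenza A NS1 in S. cerevisiae, measured by optical density at 600 nm. Assay medium contained 2% galactose at pH 6.0; NS1-free yeast of the same strain were the positive control.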
Pf growth 96h – P. falciparum growth inhibition at 96 hours. P. falciparum luciferase reporter growth, 96 h. Potency, µM (top dose mostly 28.7 µM), without a hit: at the top dose activity change, negative = inhibition, most hits filed as inhibitors. AID 504834. actives 6.9% (n = 320,000); further: on the % scale 0 is the no-effect control and ±100 the full control effect
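P. falciparum expressing integrated firefly luciferase, in erythrocytes at 2% hematocrit, 0.05% parasitemia, incubated with compounds 96 h at 37 C, 5% CO2. Growth inhibition read as loss of luminescence; two-generation exposure targets delayed-death apicoplast inhibitors.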
Pf growth 48h – P. falciparum growth inhibition at 48 hours (one generation); AID 504832; actives 5.9% (n = 310,000); P. falciparum luciferase growth in erythrocytes, 48 h; Potency, µM (top dose mostly 28.7 µM), inactives show at the highest dose activity change, negative = inhibition, most hits filed as inhibitors; further: on the % scale 0 is the no-effect control and ±100 the full control effect
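Compounds are pin-transferred into medium, infected erythrocytes (2% hematocrit, 0.1% parasitemia final) are added, and plates sit one parasite generation at 37 C in 5% CO2. Detection reagent is then added and luminescence measured.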
AMA1-RON2 inh – AMA1-RON2 (P. falciparum) interaction inhibition; AlphaScreen AMA1-biotinylated RON2 peptide binding; Potency, µM (series often up to 58.2 µM), for the others: at the highest dose activity change, negative = inhibition, most hits filed as inhibitors; actives 0.2% (n = 360,000); AID 720542;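 further: 0% = vehicle wells and -100% = peptide control; nearly all actives have a fitted effect of over 45% in size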
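AMA1 (3D7) with his tag at 25 nM final met compounds first, then biotinylated RON2 peptide at 25 nM; detection used donor plus acceptor beads, 10 µg/mL apiece, read by AlphaScreen after 30 min at room temperature.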
HCV inhibitor – blocks hepatitis C virus | Huh7.5.1 HCVcc-Cre infection, luciferase reporter, 44 h | Potency, µM (top dose mostly 41.8 µM), inactives show top-dose activity change, negative = inhibition, hits mostly inhibitors | actives 3.4% (n = 340,000) | AID 651820; further: on the % scale 0 is the no-effect control and ±100 the full control effect
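Cells seeded at 1,000/well and cultured 4 h, then compounds added followed by HCVcc-Cre virus (~0.5 moi). After 44 h further culture, luciferase substrate was added, plates held 15 min at room temperature, and luminescence read for 15 sec.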
SARS PLpro yeast – blocks SARS-CoV papain-like protease in a yeast assay | S. cerevisiae expressing SARS-CoV PLpro, growth rescue | Potency, µM (top dose mostly 32.9 µM), for the others: top-dose activity, positive = growth rescue, actives largely listed as activators | actives 0.19% (n = 330,000) | AID 485353; calls by dose curve; further: 0% is about no effect; nearly all actives have a fitted effect of over 55% in size
Starred values were filed as active, the others as inactive; ? = inconclusive; . = not tested or not shown. Unless noted, the call rests on the fitted dose curve; in most records, active means well fitted curve in the direction sought with a large enough effect; inconclusive means small, poorly fitted or top-dose-only effect, or another doubt; inactive means no such curve, though single readings can be large; an effect the other way counts as inactive or inconclusive. Potency means the concentration at half of the fitted maximal effect.

SMILES	NS1 function inh	Pf growth 96h	Pf growth 48h	AMA1-RON2 inh	HCV inhibitor	SARS PLpro yeast
COc1ccc(S(=O)(=O)N2CCCCC2)cc1NC(=O)Cc1ccsc1	.	13µM*	?	9%	-2%	1%
Cc1ccc(C)c(CN2CCC(CNC(=O)Nc3ccc(C)c(C)c3)CC2)c1	-3%	14%	4.1µM*	-7%	-27%	0%
CCN1CCN(Cc2ccc(NC(=O)c3cc(NC(=O)c4cc(C)on4)cc(OC)c3)cc2C(F)(F)F)CC1	-15%	0.52µM*	?	-7%	?	-7%
CCCCCc1nnc(NC(=O)c2cccc(S(=O)(=O)N3CCOCC3)c2)s1	.	?	?	-1%	?	3%
COc1ccc(-c2csc(Nc3ccc(C)cn3)n2)cc1OC	12%	159%	11%	-4%	13µM*	1%
Cc1cc2cc(C(c3nnnn3Cc3ccco3)N3CCc4ccccc43)c(=O)[nH]c2cc1C (configuration not stated)	6%	?	0%	-25%	?	?
COc1cc(C#N)c(NC(=O)CN2CCC(C(N)=O)CC2)cc1OC	.	?	-2%	7%	9%	-1%
Cc1ccc(OCC(=O)NCCO)cc1C	?	1.3µM*	.	0%	24%	1%
O=C(CSc1nc(=O)n2ccccc2n1)NC1CCCCC1	.	47%	21%	-8%	-9%	-6%
CCOC(=O)c1sc(NC(=O)CN2C(=O)NC3(CC(C)CC(C)(C)C3)C2=O)cc1C (configuration not stated)	.	3.7µM*	2.6µM*	-1%	11µM*	0%
O=C(O)CCNC(=O)c1ccc(NC(=O)Cc2ccc(Cl)cc2)cc1	.	?	-8%	-15%	-3%	1%
Cc1c(Cl)ccc2c(C(=O)NC(C)c3ccncc3)cc(-c3ccncc3)nc12 (configuration not stated)	0%	-2%	4.1µM*	.	.	0%
CC(C)C(=O)Nc1nnc(SCC(=O)NC2CCCC2)s1	11%	6%	-2%	6%	12%	-4%
CSCc1c(C(=O)Nc2ccccc2N2CCOCC2)oc2ccccc12	.	-113%	12µM*	-1%	-6%	-2%
COc1ccc(-c2csc(NC(=O)C3COc4ccccc4O3)n2)cc1OC (configuration not stated)	?	?	-29%	-24%	11µM*	-2%
CC(Sc1nnc(-c2cccs2)n1Cc1ccccc1)C(=O)NCc1ccc2c(c1)OCO2 (configuration not stated)	-55%	8.3µM*	.	-12%	-4%	0%
CCOc1ccc(C(=O)OC(C)CN2CCN(C)CC2)cc1 (configuration not stated)	-1%	13%	.	-4%	1.8µM*	-1%
NS(=O)(=O)c1cc(C(=O)N=Nc2c(O)[nH]c3ccccc23)ccc1Cl	1%	1.5µM*	10µM*	-7%	-16%	0%
COc1cc(/C=N/N=C(/C(=O)c2ccccc2)c2ccccc2)cc(OC)c1O	7%	?	-7%	-30%	?	-38%
CN(CC(=O)Nc1ccccc1-c1ccccc1)Cc1ccccc1Cl	.	?	?	1%	-28%	-10%
O=C(NCCCN1CCOCC1)c1cc(-c2cccs2)on1	-7%	.	39%	0%	-11%	11%
COc1ccc(OC)c(NC(=O)NNS(=O)(=O)c2ccc(C)cc2C)c1	6%	-13%	9%	-5%	27%	2%
COc1ccc(NC(=O)CSCC(=O)N2CCN(C(=O)c3ccco3)CC2)cc1	.	?	-10%	-3%	4%	0%
CC1(c2ccc3ccccc3c2)NC(=O)N(CC(=O)N2CCN(Cc3ccc(C#N)cc3)CC2)C1=O (configuration not stated)	.	-13%	?	-20%	1.3µM*	2%
O=C(CN1C(=O)c2ccc([N+](=O)[O-])cc2C1=O)Nc1ccccc1N1CCCC1	.	12%	14%	68%	-6%	0%
COc1ccc(C(=O)Nc2ccc(NC(=O)Cc3ccccc3)cn2)cc1	10%	?	-3%	12%	-10%	-2%
CCC(=O)Nc1nc2c(OC)ccc(OC)c2s1	-13%	-3%	.	0%	11µM*	-9%
COc1ccc(-c2noc(-c3ccccc3C(=O)NCc3ccco3)n2)cc1OC	-11%	152%	-26%	-2%	5.6µM*	1%
CN(Cc1ccccc1)C1=CC(=[N+]2CCCCC2)CC(C)(C)C1	?	0.33µM*	0.37µM*	0%	2.8µM*	-4%
COc1ccc(-c2csc(NC(=O)CN3C(=O)C4CC=CCC4C3=O)n2)cc1 (configuration not stated)	.	53%	-15%	-2%	?	-1%

Screening results: PubChem BioAssay, National Center for Advancing Translational Sciences (NCATS)
